# Measurements reported in PubChem BioAssay (NCATS).
# “And” between values parts separate entries of the source, which are not always exact repeats. Identical values can stand only once. Records with an inconclusive call do not appear. The source made the active and inactive calls. Unless noted, calls follow the shape of the dose curve; as a rule, active = well fitted curve in the direction sought with a large enough effect in the repeat runs; inconclusive = weak or mixed curves; inactive = no such curve, though single readings can be large; an effect the other way counts as inactive or inconclusive.
# What was measured:
# [1] = target: Cytochrome P450 2C9 (Homo sapiens) (UniProt P11712); test: Cytochrome P450 family 2 subfamily C member 9 (CYP2C9) small molecule antagonists: luciferase biochemical (cell-free) qHTS assay (AID 1645842); also: nearly all actives have a fitted effect of over 55% in size; also: potency is read from the fitted curve at half-maximal effect; as to activity change, negative = inhibition: % is scaled to controls: 0 for no effect and ±100 for the full control effect
# How it was run: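 P450-Glo CYP2C9 system: proluciferin substrate with enzyme in mix containing 0.4% BSA, 10 min at room temperature, then NADPH regeneration solution added and incubated 1 h at 37C. Detection reagent stopped reaction; luminescence read after 20 min as RLU.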
# [2] = NCATS anti-infectives library activity on HEK293 viability as a counter-qHTS vs the C. elegans viability qHTS (AID 1745854; active = well fitted curve in the direction sought with a large enough effect; an effect the other way counts as inactive or inconclusive; also: % is scaled to controls: 0 for no effect and ±100 for the full control effect)
# How it was run: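 Cytotoxicity counter-screen to a worm viability qHTS: CellTiter-Glo luminescence read 10 min after reagent addition. Compounds (final up to 41.7 uM, a 1:5 dilution series) incubated 24 hr at 37C with 1,500 HEK293 cells per well; digitonin control.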
# [3] = Primary qHTS for inhibitors of nuclear receptor binding SET domain protein 2 (NSD2) in an RCH-ACV wild type WT cells (2C) (AID 1645877; active = well fitted curve in the direction sought with a large enough effect; an effect the other way counts as inactive or inconclusive; also: nearly all actives have a fitted effect of over 70% in size; also: potency is read from the fitted curve at half-maximal effect)
# [4] = target: Catechol O-methyltransferase (Homo sapiens) (UniProt P21964); test: Confirmatory Screen for Target Class Profiling of Small Molecule Inhibitors of Methyltransferases (AID 1745852; calls by dose curve; also: potency is read from the fitted curve at half-maximal effect; as to activity change, negative = inhibition: % is scaled to controls: 0 for no effect and ±100 for the full control effect); details: MTase-Glo luminescence, SAH detection, recombinant enzyme; measured here: COMT max response; stronger effect = lower value
# [5] = target: Guanidinoacetate N-methyltransferase (Homo sapiens) (UniProt Q14353); test: as above; details: activity change, negative = inhibition: at 57.3 µM (top of the series) unless noted
# [6] = target: Nicotinamide N-methyltransferase (Homo sapiens) (UniProt P40261); test: as above; details: MTase-Glo luminescence, SAH detection, recombinant enzyme; measured here: NNMT max response; stronger effect = lower value
# [7] = target: Phenylethanolamine N-methyltransferase (Homo sapiens) (UniProt P11086); test: as above; details: MTase-Glo luminescence, SAH detection, recombinant enzyme; measured here: PNMT max response; stronger effect = lower value
# Sequence of Phenylethanolamine N-methyltransferase (Homo sapiens) (P11086 whole entry, looked up): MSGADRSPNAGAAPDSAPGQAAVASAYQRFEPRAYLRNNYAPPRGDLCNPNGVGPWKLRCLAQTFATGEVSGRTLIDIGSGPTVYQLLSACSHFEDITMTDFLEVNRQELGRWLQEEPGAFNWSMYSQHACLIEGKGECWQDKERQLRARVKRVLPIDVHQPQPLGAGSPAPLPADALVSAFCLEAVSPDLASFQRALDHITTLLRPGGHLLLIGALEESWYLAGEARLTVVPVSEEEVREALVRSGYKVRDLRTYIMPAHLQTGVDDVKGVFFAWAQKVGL
# Sequence of Catechol O-methyltransferase (Homo sapiens) (P21964 whole entry, looked up): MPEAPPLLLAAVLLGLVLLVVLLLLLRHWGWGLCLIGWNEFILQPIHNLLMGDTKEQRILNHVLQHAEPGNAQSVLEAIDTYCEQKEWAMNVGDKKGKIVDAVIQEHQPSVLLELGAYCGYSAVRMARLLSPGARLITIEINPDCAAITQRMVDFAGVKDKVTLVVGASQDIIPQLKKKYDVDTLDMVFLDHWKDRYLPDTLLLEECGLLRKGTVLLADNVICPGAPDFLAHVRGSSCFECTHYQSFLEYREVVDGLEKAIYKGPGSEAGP
# Sequence of Nicotinamide N-methyltransferase (Homo sapiens) (P40261 whole entry, looked up): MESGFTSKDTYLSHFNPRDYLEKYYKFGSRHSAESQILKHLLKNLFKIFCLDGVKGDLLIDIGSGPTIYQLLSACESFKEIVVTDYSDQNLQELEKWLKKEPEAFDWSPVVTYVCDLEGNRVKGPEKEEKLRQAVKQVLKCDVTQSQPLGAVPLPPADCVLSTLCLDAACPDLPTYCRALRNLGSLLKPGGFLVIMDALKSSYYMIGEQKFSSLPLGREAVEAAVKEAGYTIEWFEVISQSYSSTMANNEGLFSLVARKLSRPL
# Sequence of Cytochrome P450 2C9 (Homo sapiens) (P11712 whole entry, looked up): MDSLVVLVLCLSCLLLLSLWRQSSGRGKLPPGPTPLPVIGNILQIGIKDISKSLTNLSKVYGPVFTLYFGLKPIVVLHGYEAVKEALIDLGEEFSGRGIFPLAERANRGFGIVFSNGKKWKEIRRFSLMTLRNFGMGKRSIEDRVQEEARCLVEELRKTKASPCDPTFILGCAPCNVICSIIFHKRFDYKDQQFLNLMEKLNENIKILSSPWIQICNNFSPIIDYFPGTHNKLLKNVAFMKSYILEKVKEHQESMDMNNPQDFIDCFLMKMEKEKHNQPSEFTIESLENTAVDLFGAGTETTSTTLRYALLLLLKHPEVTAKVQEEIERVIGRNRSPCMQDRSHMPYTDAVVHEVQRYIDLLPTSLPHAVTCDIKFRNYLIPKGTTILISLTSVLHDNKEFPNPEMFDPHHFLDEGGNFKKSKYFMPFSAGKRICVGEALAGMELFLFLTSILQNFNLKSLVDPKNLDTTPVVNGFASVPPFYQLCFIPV
compound,measurement,setting,value
CCCC(CCC)C(N)=O,Potency,[1],inactive
same,outcome,[2],inactive
CCCCNc1ncc(-c2ccc(CN3CCOCC3)cn2)c(NC2CCC(O)CC2)n1 (centres undefined),Potency,[1],inactive
same,Potency,[3],632 nM (active) and 1.15 µM (active)
O=C(Nc1ccc(C(F)(F)F)cn1)N1CCN(c2ncccc2C(F)(F)F)CC1,Potency,[1],3.01 µM (active)
same,activity,[4],-1.28%
same,"activity change, negative = inhibition",[5],0%
same,activity,[6],-0.919%
same,activity,[7],-60.8%
CN(C)[C@@H]1CCc2[nH]c3ccc(NC(=O)c4ccc(F)cc4)cc3c2C1,Potency,[1],inactive
same,activity,[4],0.841%
same,"activity change, negative = inhibition",[5],0%
same,activity,[6],0.33%
same,activity,[7],-1.89%
Cc1cccc(CC(=O)N2CCc3c2ccc(-c2cn(C)c4ncnc(N)c24)c3F)n1,Potency,[1],10.7 µM (active)
same,Potency,[3],16.4 µM (active)
Cc1cc(C)cc(-c2cnc3cc(Cl)c(-c4cccc(O)c4)cc3c2OCCCN)c1,Potency,[1],1.2 µM (active)
same,Potency,[3],16.3 µM (active)
same,activity,[4],-38.4%
same,Potency,[5],42.9 µM (active)
same,activity,[6],-83.8%
same,activity,[7],-37.3%
S=C(c1ccc(-c2ccc(Cl)c(Cl)c2)o1)N1CCCCC1,Potency,[1],3.38 µM (active)
same,Potency,[3],inactive
CC(C)(C)c1ccc(C(=O)Nc2cc(Cl)c(Br)cc2C(=O)O)cc1,Potency,[1],16.9 µM (active)
same,Potency,[3],11.5 µM (active)
same,activity,[4],-14%
same,"activity change, negative = inhibition",[5],-8.07%
same,activity,[6],-40.5%
same,activity,[7],-22%
N#C/C(=C1\Nc2ccccc2S1)c1ccnc(NCCc2cccnc2)n1,Potency,[1],0.239 µM (active)
same,activity,[4],-23.6%
same,Potency,[5],15.2 µM (active)
same,activity,[6],-43.4%
same,activity,[7],-21.8%
Cc1cc(C)nc(SCC(=O)Nc2ncc(Cc3cccc4ccccc34)s2)n1,Potency,[1],10.7 µM (active)
same,Potency,[3],inactive
CCOc1ccc(-n2c([C@@H](C)N(Cc3cccnc3)C(=O)Cc3ccc(OC(F)(F)F)cc3)nc3ncccc3c2=O)cc1,Potency,[1],0.952 µM (active)
same,Potency,[3],18.3 µM (active)
CS(=O)(=O)Nc1ccc2oc3c(OC(F)F)ccc(C(=O)Nc4c(Cl)cncc4Cl)c3c2c1,Potency,[1],3.38 µM (active)
same,activity,[4],-3.19%
same,"activity change, negative = inhibition",[5],-1.02%
same,activity,[6],-19.3%
same,activity,[7],-4.54%
CCn1c(-c2nonc2N)nc2c(C#CCO)ncc(OCCCN)c21,Potency,[1],inactive
same,Potency,[3],5.78 µM (active)
Cc1c(C(=O)NCc2cccnc2)nn(-c2ccc(Cl)cc2Cl)c1-c1ccc(Cl)cc1,Potency,[1],5.35 µM (active)
same,Potency,[3],20.5 µM (active)
C[C@H]1CO[C@@H]2Cn3cc(C(=O)NCc4ccc(F)cc4F)c(=O)c(O)c3C(=O)N12,Potency,[1],inactive
same,outcome,[2],inactive
C=CC(=O)N1CCN(C(=O)CNc2cc(-c3ccccc3Cl)c(Cl)cc2OC)CC1,Potency,[1],3.01 µM (active)
same,Potency,[3],16.3 µM (active)
CC(C)c1cc2c(N3CCN(C4=NCC(C)(C)S4)CC3)ncnc2s1,Potency,[1],inactive
same,activity,[4],-1.24%
same,"activity change, negative = inhibition",[5],0.38%
same,activity,[6],-65.8%
same,activity,[7],-7.2%
O=C(NCCN1CCC(n2c(=O)[nH]c3ccccc32)CC1)c1ccc2ccccc2c1,Potency,[1],7.56 µM (active)
same,Potency,[3],16.3 µM (active)
CC(F)(F)CN1CCOc2c(nn(-c3ccccc3Cl)c2-c2ccc(Cl)cc2)C1=O,Potency,[1],13.5 µM (active)
same,Potency,[3],18.3 µM (active)
same,activity,[4],-4.22%
same,"activity change, negative = inhibition",[5],0.516%
same,activity,[6],-32.3%
same,activity,[7],-3.99%
CCOC(=O)N1CCC(CN(Cc2ccc(Cl)cc2)Cc2ccc([N+](=O)[O-])s2)C1 (centres undefined),Potency,[1],4.25 µM (active)
same,Potency,[3],20.5 µM (active)
same,activity,[4],-21.2%
same,"activity change, negative = inhibition",[5],1.91%
same,activity,[6],-5.08%
same,activity,[7],-5.01%
O=C(NCC1(c2nc(-c3ccccc3)cs2)CCOCC1)c1cccc(-c2noc(C(F)(F)F)n2)c1,Potency,[1],3.01 µM (active)
same,Potency,[3],25.8 µM (active)
same,outcome,[2],inactive
O=C(c1ccc(Cl)cc1)N1CCN(c2ccnc3cc(Cl)ccc23)CC1,Potency,[1],8.49 µM (active)
same,activity,[4],-6.44%
same,"activity change, negative = inhibition",[5],-4.09%
same,activity,[6],-41.3%
same,activity,[7],-10.9%
